Inconclusive results are not listed. Where a call stands in place of a potency, no number is given. A number with no mark means an inactive call. Active and inactive are the calls of the source. Unless noted, the call rests on the fitted dose curve.

For one assay, the target named is D(2) dopamine receptor (Homo sapiens) (UniProt P14416). As to the kind of experiment: Dopamine D2 receptor (DRD2) small molecule agonists, cell-based qHTS assay (AID 1963594). Further: nearly all actives have a fitted effect of over 35% in size. The settings on record: HEK293-DRD2 cAMP HTRF, agonist mode, 30 min; series mostly up to 92.4 µM; activation: at the top concentration. The gist of the method: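 HEK293 cells stably expressing human DRD2, pre-treated with PDE inhibitor Ro20-1724 (0.1 mM final) and compound 10 min at room temperature, then stimulated with NKH477 (200nM […]) for 30 min. cAMP read by HTRF (665/620 nm).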
D(2) dopamine receptor (Homo sapiens), sequence (P14416 whole entry, looked up): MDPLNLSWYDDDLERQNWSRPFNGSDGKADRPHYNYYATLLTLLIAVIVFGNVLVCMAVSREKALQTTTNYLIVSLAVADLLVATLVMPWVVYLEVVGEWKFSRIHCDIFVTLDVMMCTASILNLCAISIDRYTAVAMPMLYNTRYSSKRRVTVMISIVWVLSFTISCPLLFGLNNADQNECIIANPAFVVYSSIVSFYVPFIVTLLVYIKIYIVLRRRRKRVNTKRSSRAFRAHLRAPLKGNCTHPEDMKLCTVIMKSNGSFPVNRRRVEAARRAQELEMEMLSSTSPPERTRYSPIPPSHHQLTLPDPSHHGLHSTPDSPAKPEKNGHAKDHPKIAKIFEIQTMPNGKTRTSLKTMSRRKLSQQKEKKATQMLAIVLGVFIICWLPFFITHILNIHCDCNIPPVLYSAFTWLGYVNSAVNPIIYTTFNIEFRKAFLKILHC
In general terms: Quantitative high-throughput screening tests each substance at several concentrations.
Consider `Oc1ccc(C(c2ccc(O)cc2)(C(F)(F)F)C(F)(F)F)cc1`, for which the Potency result is “inactive”.

Regarding `O=C(Nc1ccc(Br)cc1)c1cc(Br)cc(Br)c1O`, the Potency result is “inactive”. Consider `c1ccc2c(c1)CCCC2`, for which the Potency entry is “inactive”. `CC(=[OH+])/C=C(/C)[O-].CC(=[OH+])/C=C(\C)[O-].CC(=[OH+])/C=C(\C)[O-].[Al]`: the “activation” value was 0.812%. As to `CCCCCCI`, the “activation” value is -0.408%. Same read-out and setting: the value for `Oc1ccccc1Cl` was -0.397%; that for `CC(C)(C)C(=O)Cl` was -5.83%. For `NNC(=S)NN`, the Potency result is “inactive”. For the compound `O=[N+]([O-])c1ccc([As](=O)(O)O)cc1`, the Potency result was “inactive”. For `O=C(O)C(F)(F)C(F)(F)C(F)(F)C(F)(F)C(F)(F)C(F)(F)C(F)(F)C(F)(F)F`, the “activation” value was 4.24%. The same measure, in the same setting: for `C=CC1CC=CCC1` (stereo unspecified) the value was 1.76%. With `ClC1C(Cl)C(Cl)C(Cl)C(Cl)C1Cl` (stereo unspecified), the Potency entry is “inactive”. As to `Cc1cccc([N+](=O)[O-])c1`, the “activation” value was 1.2%. Still for that read-out and setting: the value for `NC(=O)CF` was 14.2%; that for `O=C(O)C1C2CCC(O2)C1C(=O)O` (stereo unspecified) was 0.615%.

Turning to `COC(=O)c1ccccc1C(=O)OC`, the Potency result is “inactive”. In the case of `Cc1ccccc1O`, the “activation” value was 4.86%. Take `C[Si](Cn1cncn1)(c1ccc(F)cc1)c1ccc(F)cc1`: the Potency result was “inactive”. For the compound `Cc1ccccc1CCl`, the “activation” value was 5.55%. On the same count and under the same terms, for `N#Cc1cc([N+](=O)[O-])ccc1N` the value was -0.783%; for `O=Cc1ccc(Cl)cc1Cl`, -0.747%. As to `NCC(O)c1ccc(O)cc1` (stereo unspecified), the Potency result was “inactive”. Regarding `COc1ccc2c(c1OC)C(=O)O[C@@H]2[C@H]1c2cc3c(cc2CCN1C)OCO3`, the “activation” value is -0.962%. For `CC(C)(c1ccc(OCC2CO2)cc1)c1ccc(OCC2CO2)cc1` (stereo unspecified), the Potency entry is “inactive”.

For the compound `C=CCCl`, the “activation” value is -2.56%. Still for that read-out and setting: for `C=CCOC(N)=O` the value was -0.159%. Turning to `COC(=O)NC(=S)Nc1ccccc1NC(=S)NC(=O)OC`, the Potency result is “inactive”.

As to `Cc1ccc2c(c1N)C(=O)c1ccccc1C2=O`, the Potency entry is “inactive”.

As to `COP(=O)(OC)C(O)C(Cl)(Cl)Cl` (stereo unspecified), the Potency entry is “inactive”. For `CN(C)N`, the “activation” value is 2.02%. In the case of `O=C(O)C(Br)Br`, the Potency entry is “inactive”. As for `c1ccc(P(c2ccccc2)c2ccccc2)cc1`, the Potency result is “inactive”. Take `CN(C)CCC#N`: the Potency entry was “inactive”.

As to `c1ccc2c(c1)sc1ccccc12`, the Potency entry was “inactive”.

The next assay has the same target. As to the kind of experiment: Dopamine D2 receptor (DRD2) small molecule antagonists, cell-based qHTS assay (AID 1963595; active means well fitted inhibition curve with a large enough effect in the signal ratio in the repeat runs, with a control signal flat; the % refers to the signal ratio). To be noted: HEK293-DRD2 cAMP HTRF antagonist mode; series mostly up to 92.4 µM; activity change, negative = inhibition: at the top concentration. The gist of the method:
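Antagonism was scored as restored cAMP in HEK293-DRD2 cells. These cells were stimulated with 200 nM NKH477 and 12 nM quinpirole for 30 min at room temperature, in the presence of 0.1 mM Ro20-1724.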
Regarding `Oc1ccc(C(c2ccc(O)cc2)(C(F)(F)F)C(F)(F)F)cc1`, the “activity change, negative = inhibition” value was -1.72%. For `O=C(Nc1ccc(Br)cc1)c1cc(Br)cc(Br)c1O`, the Potency entry is “inactive”. As for `c1ccc2c(c1)CCCC2`, the Potency entry is “inactive”. Regarding `CC(=[OH+])/C=C(/C)[O-].CC(=[OH+])/C=C(\C)[O-].CC(=[OH+])/C=C(\C)[O-].[Al]`, the “activity change, negative = inhibition” value was 3.81%. Still for that read-out and setting: the value for `CCCCCCI` was 0.181%. On to `Oc1ccccc1Cl`, for which the Potency result was “inactive”. Still for that read-out and setting: the value for `Oc1cc(Cl)ccc1Cl` was “inactive”. In the case of `CC(C)(C)C(=O)Cl`, the “activity change, negative = inhibition” value is -1.43%. As to `NNC(=S)NN`, the Potency entry was “inactive”. Take `O=[N+]([O-])c1ccc([As](=O)(O)O)cc1`: the Potency result is “inactive”. Consider `O=C(O)C(F)(F)C(F)(F)C(F)(F)C(F)(F)C(F)(F)C(F)(F)C(F)(F)C(F)(F)F`, for which the “activity change, negative = inhibition” value is 3.8%. On the same count and under the same terms, for `C=CC1CC=CCC1` (stereo unspecified) the value was -4.06%. As for `ClC1C(Cl)C(Cl)C(Cl)C(Cl)C1Cl` (stereo unspecified), the Potency entry is “inactive”. Consider `Cc1cccc([N+](=O)[O-])c1`, for which the Potency result is “inactive”. Take `NC(=O)CF`: the “activity change, negative = inhibition” value was 1.25%. Regarding `O=C(O)C1C2CCC(O2)C1C(=O)O` (stereo unspecified), the Potency entry is “inactive”.

For the compound `Cc1ccccc1O`, the Potency result is “inactive”. For the compound `CCC12COCN1COC2`, the Potency entry is “inactive”. Consider `C[Si](Cn1cncn1)(c1ccc(F)cc1)c1ccc(F)cc1`, for which the Potency entry is “inactive”. `Cc1ccccc1CCl`: the “activity change, negative = inhibition” value was 0.387%.

As for `N#Cc1cc([N+](=O)[O-])ccc1N`, the “activity change, negative = inhibition” value was -0.224%. With `O=Cc1ccc(Cl)cc1Cl`, the “activity change, negative = inhibition” value is -0.606%. The same measure, in the same setting: for `CCOC(=O)CC(SP(=S)(OC)OC)C(=O)OCC` (stereo unspecified) the value was 4.49% [at 42.5 µM]; for `COc1ccc2c(c1OC)C(=O)O[C@@H]2[C@H]1c2cc3c(cc2CCN1C)OCO3`, -3.51%. With `CC(C)(c1ccc(OCC2CO2)cc1)c1ccc(OCC2CO2)cc1` (stereo unspecified), the Potency entry was “inactive”. `C=CCCl`: the “activity change, negative = inhibition” value was -3.45%. For the compound `C/C(=N\NC(=O)Nc1cc(F)cc(F)c1)c1ncccc1C(=O)O`, the Potency result is “inactive”. `C=CCOC(N)=O`: the “activity change, negative = inhibition” value was 9.77%. For `COC(=O)NC(=S)Nc1ccccc1NC(=S)NC(=O)OC`, the Potency entry is “inactive”.

As for `Cc1ccc2c(c1N)C(=O)c1ccccc1C2=O`, the Potency entry is “inactive”. With `COP(=O)(OC)C(O)C(Cl)(Cl)Cl` (stereo unspecified), the Potency entry is “inactive”. `CN(C)N`: the “activity change, negative = inhibition” value was -0.895%. With `O=C(O)C(Br)Br`, the Potency result was “inactive”. In the case of `c1ccc(P(c2ccccc2)c2ccccc2)cc1`, the Potency result was “inactive”. As for `CN(C)CCC#N`, the Potency result is “inactive”. Regarding `c1ccc2c(c1)sc1ccccc12`, the “activity change, negative = inhibition” value is 0.0861%. On the same count and under the same terms, for `CCBr` the value was -3.39%.

(Values after PubChem BioAssay (Tox21).)
